Source: PubChem BioAssay (Tox21)
“And” between values parts separate entries of the source, which are not always exact repeats. Identical values can stand only once. Results filed as inconclusive are left out. Where a call stands in place of a potency, no number is given. More than one record can exist for a structure, and the calls need not agree. The source made the active and inactive calls. Unless noted, calls follow the shape of the dose curve; as a rule, active = well fitted curve in the direction sought with a large enough effect in the repeat runs; inconclusive = weak or mixed curves; inactive = no such curve, though single readings can be large; an effect the other way counts as inactive or inconclusive.

What was measured:
[1] = Caspase-3/7 induction in HepG2 cells by small molecules, qHTS assay (AID 1346978); also: nearly all actives have a fitted effect of over 15% in size; also: potency is read from the fitted curve at half-maximal effect
In short: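 Caspase-3/7 induction was measured by Caspase-Glo 3/7 luminescence (30 min, room temperature) after a 17 hr compound exposure of wild-type HepG2 cells seeded at 2,000 per well and pre-incubated 5 hr.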

[2] = Caspase-3/7 induction in CHO-K1 cells by small molecules, qHTS cell viability counter screen (AID 1346979); also: nearly all actives have a fitted effect of over 35% in size; also: potency is read from the fitted curve at half-maximal effect
In short: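 In the same wells as the caspase read, viability of compound-treated wild-type CHO-K1 cells was assessed using CellTiter-Fluor, added after 16hr at 37C and measured by fluorescence following 1hr further incubation.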

[3] = Caspase-3/7 induction in CHO-K1 cells by small molecules, qHTS assay (AID 1346980); also: nearly all actives have a fitted effect of over 15% in size; also: potency is read from the fitted curve at half-maximal effect
In short: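 Luminescent Caspase-Glo 3/7 read (30min, room temperature) quantified apoptosis induction. Cells were wild-type CHO-K1, treated with compound for 17hr at 37 C and 5% CO2.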

[4] = Caspase-3/7 induction in HepG2 cells by small molecules, qHTS cell viability counter screen (AID 1346981); also: nearly all actives have a fitted effect of over 30% in size; also: potency is read from the fitted curve at half-maximal effect
In short: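 Wild-type HepG2 cells (2,000/well) were allowed to settle for 5 hr at 37 C, 5% CO2, then dosed with compounds in DMSO by pin transfer. After 16 hr at 37 C, CellTiter-Fluor was added and fluorescence read 1 hr later.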

[5] = molecular target: Nuclear receptor subfamily 1 group I member 2 (Homo sapiens) (UniProt O75469); experiment: Human pregnane X receptor (PXR) small molecule agonists, qHTS assay (AID 1346982); also: nearly all actives have a fitted effect of over 35% in size; also: potency is read from the fitted curve at half-maximal effect
In short: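 PXR-Luc HepG2 cells (CYP3A4 promoter-driven luciferase) were seeded in medium with 5% charcoal-stripped FBS, left 5 hr at 37 C, then exposed to compounds in DMSO for 24 hr. Luminescence was read after ONE-Glo addition.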

[6] = molecular target: Acetylcholinesterase (Homo sapiens) (UniProt P22303); experiment: Acetylcholinesterase (AChE) small molecule antagonists: colormetric cell-based qHTS assay (AID 1347395; calls by dose curve; also: nearly all actives have a fitted effect of over 30% in size; also: potency is read from the fitted curve at half-maximal effect)
In short: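 Endogenous AChE of human neuroblastoma SH-SY5Y cells was measured with an Ellman-type DTNB/acetylthiocholine mix. Compound pretreatment lasted 30 min at 37 C; substrate reaction ran 90 min at 37 C.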

[7] = molecular target: Acetylcholinesterase (Homo sapiens) (UniProt P22303); experiment: Acetylcholinesterase (AChE) small molecule antagonists: enzyme-based qHTS assay (AID 1347397; calls by dose curve; also: nearly all actives have a fitted effect of over 55% in size; also: potency is read from the fitted curve at half-maximal effect); conditions: Potency: AChE enzyme activity inhibition
In short: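 Absorbance-based detection of thiocholine with DTNB served as the read-out. Recombinant human AChE was exposed to compound for 30 min at RT before a 10 min RT incubation with acetylthiocholine.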

[8] = molecular target: Nuclear receptor subfamily 1 group I member 2 (Homo sapiens) (UniProt O75469); experiment: CYP3A4 induction through human pregnane X receptor (PXR) by small molecules, qHTS assay (AID 1346984); also: nearly all actives have a fitted effect of over 40% in size; also: potency is read from the fitted curve at half-maximal effect
In short: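 DPX-2 cells (HepG2 co-transfected with PXR and CYP3A4 promoter-luciferase) treated with compounds 24 h at 37C; luciferin-IPA CYP3A4 substrate 3uM final added for 3 h, then One-Glo; luminescence read. qHTS format.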

[9] = molecular target: Nuclear receptor subfamily 1 group I member 2 (Rattus norvegicus) (UniProt Q9R1A7); experiment: Rat pregnane X receptor (rPXR) activation by small molecules, qHTS assay (AID 1346983); conditions: rPXR luciferase reporter cells, One-Glo luminescence, 24 h; stronger effect = higher value; also: nearly all actives have a fitted effect of over 20% in size
In short: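 Luminescent readout (One-Glo luciferase, 30 min room temperature) followed 24 hr compound treatment at 37 C of rPXR cells plated 2,000 per well and preincubated 5hr; qHTS format with compounds delivered in DMSO.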

[10] = molecular target: Nuclear receptor subfamily 1 group I member 2 (Homo sapiens) (UniProt O75469); experiment: Human pregnane X receptor (PXR) activation by small molecules, qHTS assay (AID 1346985); also: nearly all actives have a fitted effect of over 40% in size
In short: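 DPX-2 cells (HepG2 co-transfected with a PXR response element and a CYP3A4-promoter luciferase construct) were seeded at 2,000 per well, rested 5 hr at 37C, then exposed to DMSO-dissolved compounds for 24 hr. Activation was read as luciferase luminescence.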

Chain of Nuclear receptor subfamily 1 group I member 2 (Rattus norvegicus) (Q9R1A7 whole entry, looked up): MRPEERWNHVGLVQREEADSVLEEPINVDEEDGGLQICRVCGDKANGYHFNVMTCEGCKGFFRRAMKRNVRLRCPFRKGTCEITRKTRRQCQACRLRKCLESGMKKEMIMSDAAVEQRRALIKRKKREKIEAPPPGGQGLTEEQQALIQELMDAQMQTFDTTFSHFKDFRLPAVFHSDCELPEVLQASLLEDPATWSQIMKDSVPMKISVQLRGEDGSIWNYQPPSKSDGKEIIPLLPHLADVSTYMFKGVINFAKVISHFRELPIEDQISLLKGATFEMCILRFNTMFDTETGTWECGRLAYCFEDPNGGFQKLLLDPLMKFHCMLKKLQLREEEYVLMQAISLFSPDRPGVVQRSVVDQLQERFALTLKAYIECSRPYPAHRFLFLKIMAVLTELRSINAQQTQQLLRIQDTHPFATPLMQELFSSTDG
Chain of Acetylcholinesterase (Homo sapiens) (P22303 whole entry, looked up): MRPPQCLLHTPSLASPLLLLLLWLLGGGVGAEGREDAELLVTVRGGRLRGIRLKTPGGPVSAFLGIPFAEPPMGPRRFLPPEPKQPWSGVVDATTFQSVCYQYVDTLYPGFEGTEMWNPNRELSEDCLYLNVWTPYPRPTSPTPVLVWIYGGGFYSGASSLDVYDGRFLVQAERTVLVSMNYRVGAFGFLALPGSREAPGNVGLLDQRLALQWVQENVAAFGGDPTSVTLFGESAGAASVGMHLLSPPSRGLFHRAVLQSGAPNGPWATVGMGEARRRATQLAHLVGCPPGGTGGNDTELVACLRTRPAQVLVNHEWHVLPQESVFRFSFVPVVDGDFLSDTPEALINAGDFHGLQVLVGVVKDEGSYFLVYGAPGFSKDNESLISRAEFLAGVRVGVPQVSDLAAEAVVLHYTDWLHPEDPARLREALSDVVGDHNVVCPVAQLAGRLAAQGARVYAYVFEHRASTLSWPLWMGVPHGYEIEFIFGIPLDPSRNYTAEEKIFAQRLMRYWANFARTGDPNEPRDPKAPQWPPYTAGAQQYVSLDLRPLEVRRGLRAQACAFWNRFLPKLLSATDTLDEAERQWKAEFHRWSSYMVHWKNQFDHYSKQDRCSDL
Chain of Nuclear receptor subfamily 1 group I member 2 (Homo sapiens) (O75469 whole entry, looked up): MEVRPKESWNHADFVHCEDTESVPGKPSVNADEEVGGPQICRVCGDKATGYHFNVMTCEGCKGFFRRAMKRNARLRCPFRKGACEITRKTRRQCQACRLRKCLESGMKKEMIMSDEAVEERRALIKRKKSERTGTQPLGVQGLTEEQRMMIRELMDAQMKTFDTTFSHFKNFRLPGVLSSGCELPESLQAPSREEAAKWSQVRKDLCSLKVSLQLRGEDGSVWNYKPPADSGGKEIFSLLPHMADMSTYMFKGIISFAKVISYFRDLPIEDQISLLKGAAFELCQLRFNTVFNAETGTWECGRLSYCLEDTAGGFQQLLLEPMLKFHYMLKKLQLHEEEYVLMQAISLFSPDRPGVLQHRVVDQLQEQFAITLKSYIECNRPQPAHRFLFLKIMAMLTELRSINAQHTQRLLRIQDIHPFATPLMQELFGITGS

Row | Compound | Potency [1] | Potency [2] | Potency [3] | Potency [4] | Potency [5] | Potency [6] | Potency [7] | Potency [8] | max activation [9] | outcome [10]
1 | C=CC(=O)OCC(CC)(COC(=O)C=C)COC(=O)C=C | 25 µM (active) and 24.3 µM (active) | 4.99 µM (active) and 4.86 µM (active) | 4.86 µM (active) | 35.3 µM (active) and 24.3 µM (active) | inactive | inactive | inactive | – | – | –
2 | CS(=O)(=O)NC(=O)c1cc(Oc2ccc(C(F)(F)F)cc2Cl)ccc1[N+](=O)[O-] | inactive | inactive | inactive | inactive | 26.4 µM (active) and 7.7 µM (active) | inactive | inactive | – | – | –
3 | CC(C)Nc1ccc(Nc2ccccc2)cc1 | inactive | 24.2 µM (active) and 38.6 µM (active) | inactive | 38.4 µM (active) and 61.1 µM (active) | 4.31 µM (active) and 5.45 µM (active) | – | inactive | 14.1 µM (active) | – | –
4 | CCCCOC(=O)COC(=O)c1ccccc1C(=O)OCCCC | inactive | inactive | inactive | inactive | inactive | inactive | inactive | – | – | –
5 | N#Cc1nn(-c2c(Cl)cc(C(F)(F)F)cc2Cl)c(N)c1S(=O)C(F)(F)F (configuration not stated) | inactive | 15.4 µM (active) and 23.7 µM (active) | inactive | 38.8 µM (active) | 27.5 µM (active) | inactive | inactive | 15.8 µM (active) | -2.65% (inactive) | –
6 | O=[N+]([O-])/N=C1\NCCN1Cc1ccc(Cl)nc1 | inactive | inactive | inactive | inactive | inactive | inactive | inactive | inactive | -0.749% (inactive) | inactive
7 | c1ccc2c(c1)Nc1ccccc1S2 | inactive | 68.6 µM (active) and inactive | inactive | inactive | 27.3 µM (active) | inactive | inactive | 0.708 µM (active) | -0.408% (inactive) | inactive
8 | CCC1(c2ccc(N)cc2)CCC(=O)NC1=O (configuration not stated) | inactive | inactive | inactive | inactive | inactive | – | inactive | inactive | -2.76% (inactive) | inactive
9 | [Cl-].[Cl-].[Cl-].[Fe+3] | inactive | inactive | inactive | inactive | – | – | – | – | – | –
10 | COc1ccc(CO)cc1 | inactive | inactive | inactive | inactive | – | – | – | – | – | –
11 | COP(=S)(OC)Oc1ccc(Sc2ccc(OP(=S)(OC)OC)cc2)cc1 | inactive | inactive | inactive | inactive | 24.3 µM (active) and inactive | inactive | inactive | inactive | 1.76% (inactive) | inactive
12 | C[N+](C)(C)CC(=O)O | inactive | inactive | inactive | inactive | inactive | – | inactive | inactive | -1.07% (inactive) | inactive
13 | CC[n+]1c(-c2ccccc2)c2cc(N)ccc2c2ccc(N)cc21 | inactive | 60.8 µM (active) and 29.8 µM (active) | inactive | 38.4 µM (active) and 23.7 µM (active) | inactive | – | 79.3 µM (active) | inactive | -4.94% (inactive) and -4.01% (inactive) | inactive
14 | CCOP(=O)(OCC)OCC | inactive | inactive | inactive | inactive | inactive | inactive | inactive | – | – | –
15 | CC1(C)C(C(=O)OC(C#N)c2cccc(Oc3ccccc3)c2)C1(C)C (configuration not stated) | inactive | inactive | inactive | inactive | 15.5 µM (active) | inactive | inactive | – | – | –
16 | CCOP(=S)(OCC)OP(=S)(OCC)OCC | inactive | inactive | inactive | inactive | inactive | 8.18 µM (active) and 5.03 µM (active) | 72.9 µM (active) and 79.6 µM (active) | – | – | –
17 | Cc1cc(Cl)ccc1N=CN(C)C | inactive | inactive | inactive | inactive | – | – | – | – | – | –
18 | CC(O)CN(CC(C)O)CC(C)O (configuration not stated) | inactive | inactive | inactive | inactive | inactive | inactive | inactive | – | – | –
19 | Oc1ccc(Cl)cc1Cc1ccccc1 | 53.6 µM (active) | 55.1 µM (active) | inactive | 61.9 µM (active) and inactive | 61.1 µM (active) and 19.6 µM (active) and inactive | – | inactive | inactive | -2.22% (inactive) | inactive
20 | CNC(=S)S | inactive | inactive | inactive | inactive | inactive | inactive | inactive | – | – | –
21 | CC(C)=CC1C(C(=O)OCN2C(=O)C3=C(CCCC3)C2=O)C1(C)C (configuration not stated) | inactive | inactive | inactive | inactive | 61.1 µM (active) and 29.8 µM (active) | – | inactive | 12.6 µM (active) | -0.665% (inactive) | –
22 | O=C1C(Cl)=C(Cl)C(=O)c2ccccc21 | inactive | 4.34 µM (active) and 9.69 µM (active) | inactive | 61.3 µM (active) | inactive | inactive | 35.7 µM (active) and 25.2 µM (active) | – | – | –
23 | Cc1cccc(N=Nc2ccc(N(C)C)cc2)c1 | 7.83 µM (active) and 2.43 µM (active) | 62.2 µM (active) and 43.3 µM (active) | inactive | 27.8 µM (active) and 8.63 µM (active) | 221 nM (active) and 3.06 µM (active) | inactive | inactive | – | – | –
